Source: PubChem BioAssay (NCI)
The panel holds about 79,000 compounds, 15% with a hit somewhere; the sample as a whole holds those more often. A number with no mark means an inactive call. Activity calls are given as the source filed them. Cut-off read from the data, not from the text of the source: active = growth inhibition above about 70%; inactive = the rest.

What was measured:
[1] = NCI Yeast Anticancer Drug Screen. Data for the rad50 strain (AID 155);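 note: 0% = growth of vehicle-only cultures of the same strain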; settings: S. cerevisiae rad50 strain growth inhibition, hits give high values
Summary of the method: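 Readout: growth inhibition relative to vehicle-treated cultures. Compound exposure was carried out in a genetically defined yeast strain deficient in DNA damage repair.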

[2] = NCI Yeast Anticancer Drug Screen. Data for the mec2-1 strain (AID 157); settings: S. cerevisiae mec2-1 strain, hits give high values
Summary of the method: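 Readout is yeast growth inhibition, normalised to vehicle-treated controls, in the mec2-1 strain exposed to compound.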

[3] = NCI Yeast Anticancer Drug Screen. Data for the sgs1 mgt1 strain (AID 161);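 note: 0% = growth of cultures given vehicle only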; settings: S. cerevisiae sgs1 mgt1 strain, hits give high values
Summary of the method: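 Yeast cells carrying a defined DNA-repair defect were exposed to test compounds. Growth inhibition was measured relative to vehicle-treated controls.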

[4] = NCI Yeast Anticancer Drug Screen. Data for the cln2 rad14 strain (AID 165);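 note: 0% = growth equal to vehicle treated cultures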; settings: S. cerevisiae cln2 rad14 strain, hits give high values
Summary of the method: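 Relative to vehicle controls, growth inhibition of compound-treated cln2 rad14 yeast was recorded.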

[5] = NCI Yeast Anticancer Drug Screen. Data for the bub3 strain (AID 167); settings: S. cerevisiae bub3 mutant strain, hits give high values
Summary of the method: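 Readout: yeast growth inhibition, expressed relative to vehicle-only wells. The test organism is a mutant strain from a panel with lesions in DNA repair or checkpoint genes.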

[6] = NCI Yeast Anticancer Drug Screen. Data for the mlh1 rad18 strain (AID 175); settings: S. cerevisiae mlh1 rad18 strain growth inhibition, hits give high values
Summary of the method: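 Test agents were incubated with a yeast strain of defined genotype (DNA damage repair defect). Inhibition of growth was derived by comparison with vehicle-exposed cultures.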

[7] = at 5.0 µM (retest, dose inferred, filed as 0.5)
[8] = at 50.0 µM (retest, dose inferred, filed as 5.0)

For `CC(C)c1ccc(C(=O)OC2CCCCC2)cc1`, which growth inhibition [1, 7] is on record?
Its growth inhibition is 7%.

What about the growth inhibition [1, 8] of the same molecule?
The growth inhibition was 97% (active).

What about the growth inhibition ([1]; at 50.0 µM) of the same molecule?
The growth inhibition was 73.3% (active).

And the growth inhibition [2, 7]?
The growth inhibition was 8%.

And the growth inhibition [2, 8]?
The growth inhibition was 100% (active).

What about the growth inhibition ([2]; at 50.0 µM) of the same molecule?
The growth inhibition was 9.4%.

And the growth inhibition [3, 7]?
Its growth inhibition is 7%.

And the growth inhibition [3, 8]?
The growth inhibition was 96% (active).

And the growth inhibition ([3]; at 50.0 µM)?
Its growth inhibition is 46%.

And the growth inhibition [4, 7]?
Its growth inhibition is 4%.

And the growth inhibition [4, 8]?
Its growth inhibition is 98% (active).

What about the growth inhibition ([4]; at 50.0 µM) of the same molecule?
Its growth inhibition is 58.1%.

And the growth inhibition [5, 7]?
Its growth inhibition is 1%.

And the growth inhibition [5, 8]?
The growth inhibition was 100% (active).

What about the growth inhibition ([5]; at 50.0 µM) of the same molecule?
The growth inhibition was 88.7% (active).

What about the growth inhibition [6, 7] of the same molecule?
Its growth inhibition is 2%.

And the growth inhibition [6, 8]?
The growth inhibition was 96% (active).

And the growth inhibition ([6]; at 50.0 µM)?
The growth inhibition was 62.2%.

Which results are given for `CCCCCC(CCCCC)C(=O)O`?
growth inhibition [1, 7]: 0%; growth inhibition [1, 8]: 63%; growth inhibition ([1]; at 50.0 µM): 78.6% (active); growth inhibition [2, 7]: -7%; growth inhibition [2, 8]: 52%; growth inhibition ([2]; at 50.0 µM): 70.2% (active); growth inhibition [3, 7]: -20%; growth inhibition [3, 8]: 48%; growth inhibition ([3]; at 50.0 µM): 72% (active); growth inhibition [4, 7]: -11%; growth inhibition [4, 8]: 50%; growth inhibition ([4]; at 50.0 µM): 78% (active); growth inhibition [5, 7]: -5%; growth inhibition [5, 8]: 29%; growth inhibition ([5]; at 50.0 µM): 66.2%; growth inhibition [6, 7]: -1%; growth inhibition [6, 8]: 60%; growth inhibition ([6]; at 50.0 µM): 79.5% (active)

With `Cc1c2cc[n+](C)cc2c(C)c2c1sc1ccccc12` as the molecule, how does the growth inhibition [1, 7] read?
The growth inhibition was 21%.

And the growth inhibition [1, 8]?
The growth inhibition was 97% (active).

And the growth inhibition ([1]; at 50.0 µM)?
Its growth inhibition is 39.4%.

And the growth inhibition [2, 7]?
The growth inhibition was -2%.

And the growth inhibition [2, 8]?
Its growth inhibition is 98% (active).

And the growth inhibition ([2]; at 50.0 µM)?
The growth inhibition was 91.2% (active).

What about the growth inhibition [3, 7] of the same molecule?
Its growth inhibition is 18%.

What about the growth inhibition [3, 8] of the same molecule?
The growth inhibition was 99% (active).

What about the growth inhibition ([3]; at 50.0 µM) of the same molecule?
The growth inhibition was 90.8% (active).

What about the growth inhibition [4, 7] of the same molecule?
The growth inhibition was 4%.

And the growth inhibition [4, 8]?
Its growth inhibition is 97% (active).

And the growth inhibition ([4]; at 50.0 µM)?
Its growth inhibition is 91.5% (active).

What about the growth inhibition [5, 7] of the same molecule?
The growth inhibition was 16%.

What about the growth inhibition [5, 8] of the same molecule?
Its growth inhibition is 99% (active).

And the growth inhibition ([5]; at 50.0 µM)?
Its growth inhibition is 92.7% (active).

What about the growth inhibition [6, 7] of the same molecule?
The growth inhibition was 8%.

What about the growth inhibition [6, 8] of the same molecule?
Its growth inhibition is 97% (active).

And the growth inhibition ([6]; at 50.0 µM)?
The growth inhibition was 91.5% (active).

With `Cc1nc2sc3c(c2c2nnnn12)CCCC3` as the molecule, how does the growth inhibition [1, 7] read?
The growth inhibition was 2%.

What about the growth inhibition [1, 8] of the same molecule?
The growth inhibition was 28%.

And the growth inhibition ([1]; at 50.0 µM)?
Its growth inhibition is 6.6%.

What about the growth inhibition [2, 7] of the same molecule?
The growth inhibition was 8%.

What about the growth inhibition [2, 8] of the same molecule?
Its growth inhibition is 29%.

What about the growth inhibition ([2]; at 50.0 µM) of the same molecule?
The growth inhibition was 16.9%.

What about the growth inhibition [3, 7] of the same molecule?
The growth inhibition was 24%.

What about the growth inhibition [3, 8] of the same molecule?
The growth inhibition was 74% (active).

What about the growth inhibition ([3]; at 50.0 µM) of the same molecule?
Its growth inhibition is 53%.

What about the growth inhibition [4, 7] of the same molecule?
Its growth inhibition is 4%.

And the growth inhibition [4, 8]?
Its growth inhibition is 23%.

And the growth inhibition ([4]; at 50.0 µM)?
Its growth inhibition is -6.5%.

And the growth inhibition [5, 7]?
Its growth inhibition is 3%.

And the growth inhibition [5, 8]?
Its growth inhibition is 11%.

And the growth inhibition ([5]; at 50.0 µM)?
Its growth inhibition is 27.6%.

And the growth inhibition [6, 7]?
The growth inhibition was 7%.

What about the growth inhibition [6, 8] of the same molecule?
Its growth inhibition is 31%.

What about the growth inhibition ([6]; at 50.0 µM) of the same molecule?
The growth inhibition was 9.45%.

Which growth inhibition [1, 7] does the source give for `CCN(CC)CC(C)(C)C(=O)/C=C/c1ccc(Cl)c(Cl)c1` here?
Its growth inhibition is 6%.

What about the growth inhibition [1, 8] of the same molecule?
Its growth inhibition is 98% (active).

What about the growth inhibition ([1]; at 50.0 µM) of the same molecule?
Its growth inhibition is 97.9% (active).

What about the growth inhibition [2, 7] of the same molecule?
Its growth inhibition is 9%.

What about the growth inhibition [2, 8] of the same molecule?
Its growth inhibition is 98% (active).

What about the growth inhibition ([2]; at 50.0 µM) of the same molecule?
The growth inhibition was 99.2% (active).

And the growth inhibition [3, 7]?
The growth inhibition was 18%.

What about the growth inhibition [3, 8] of the same molecule?
Its growth inhibition is 94% (active).

And the growth inhibition ([3]; at 50.0 µM)?
The growth inhibition was 98% (active).

And the growth inhibition [4, 7]?
The growth inhibition was 4%.

And the growth inhibition [4, 8]?
Its growth inhibition is 97% (active).

And the growth inhibition ([4]; at 50.0 µM)?
Its growth inhibition is 89.2% (active).

What about the growth inhibition [5, 7] of the same molecule?
Its growth inhibition is 1%.

What about the growth inhibition [5, 8] of the same molecule?
The growth inhibition was 98% (active).

And the growth inhibition ([5]; at 50.0 µM)?
The growth inhibition was 98.8% (active).

And the growth inhibition [6, 7]?
The growth inhibition was 8%.

And the growth inhibition [6, 8]?
The growth inhibition was 97% (active).

And the growth inhibition ([6]; at 50.0 µM)?
The growth inhibition was 99% (active).

For `Cc1ccc(S(=O)(=O)Oc2ccc3oc4c(CO)ccc(NCCN(C)C)c4c(=O)c3c2)cc1`, which growth inhibition [1, 7] is on record?
The growth inhibition was 3%.

And the growth inhibition [1, 8]?
The growth inhibition was 5%.

What about the growth inhibition ([1]; at 50.0 µM) of the same molecule?
Its growth inhibition is 16.6%.

And the growth inhibition [2, 7]?
The growth inhibition was 0%.

What about the growth inhibition [2, 8] of the same molecule?
The growth inhibition was -32%.

What about the growth inhibition ([2]; at 50.0 µM) of the same molecule?
Its growth inhibition is -17.6%.

And the growth inhibition [3, 7]?
The growth inhibition was 2%.

And the growth inhibition [3, 8]?
Its growth inhibition is 16%.

And the growth inhibition ([3]; at 50.0 µM)?
The growth inhibition was 97.8% (active).

And the growth inhibition [4, 7]?
Its growth inhibition is 1%.

What about the growth inhibition [4, 8] of the same molecule?
Its growth inhibition is 7%.

What about the growth inhibition ([4]; at 50.0 µM) of the same molecule?
Its growth inhibition is -2.35%.

What about the growth inhibition [5, 7] of the same molecule?
Its growth inhibition is 3%.

And the growth inhibition [5, 8]?
Its growth inhibition is 4%.

What about the growth inhibition ([5]; at 50.0 µM) of the same molecule?
The growth inhibition was -9.25%.

What about the growth inhibition [6, 7] of the same molecule?
The growth inhibition was 3%.

What about the growth inhibition [6, 8] of the same molecule?
Its growth inhibition is 14%.

What about the growth inhibition ([6]; at 50.0 µM) of the same molecule?
Its growth inhibition is 43%.

What does the source list for `COC(=O)c1ccc(/C=C/C2=CC(=O)C=CC2=O)cc1`?
growth inhibition [1, 7]: 30%; growth inhibition [1, 8]: 44%; growth inhibition ([1]; at 50.0 µM): 29.6%; growth inhibition [2, 7]: 27%; growth inhibition [2, 8]: 41%; growth inhibition ([2]; at 50.0 µM): 36.5%; growth inhibition [3, 7]: 27%; growth inhibition [3, 8]: 57%; growth inhibition ([3]; at 50.0 µM): 78.2% (active); growth inhibition [4, 7]: 18%; growth inhibition [4, 8]: 28%; growth inhibition ([4]; at 50.0 µM): 58.9%; growth inhibition [5, 7]: 37%; growth inhibition [5, 8]: 57%; growth inhibition ([5]; at 50.0 µM): 75.3% (active); growth inhibition [6, 7]: 29%; growth inhibition [6, 8]: 57%; growth inhibition ([6]; at 50.0 µM): 84.1% (active)

What does the source list for `O=[N+]([O-])c1cc(Cl)c(Cl)cc1NS(=O)(=O)c1ccccc1`?
growth inhibition [1, 7]: 17%; growth inhibition [1, 8]: 45%; growth inhibition ([1]; at 50.0 µM): 29.1%; growth inhibition [2, 7]: -8%; growth inhibition [2, 8]: 51%; growth inhibition ([2]; at 50.0 µM): 49.5%; growth inhibition [3, 7]: 7%; growth inhibition [3, 8]: 58%; growth inhibition ([3]; at 50.0 µM): 39.4%; growth inhibition [4, 7]: 25%; growth inhibition [4, 8]: 84% (active); growth inhibition ([4]; at 50.0 µM): 54.5%; growth inhibition [5, 7]: 9%; growth inhibition [5, 8]: 57%; growth inhibition ([5]; at 50.0 µM): 40.4%; growth inhibition [6, 7]: 10%; growth inhibition [6, 8]: 76% (active); growth inhibition ([6]; at 50.0 µM): 71.2% (active)

For `CCC(=O)Sc1ccccc1C(=O)Nc1ccc(Cl)cc1`, which growth inhibition [1, 7] is on record?
The growth inhibition was 18%.

What about the growth inhibition [1, 8] of the same molecule?
Its growth inhibition is 43%.

And the growth inhibition ([1]; at 50.0 µM)?
Its growth inhibition is 88.5% (active).

What about the growth inhibition [2, 7] of the same molecule?
Its growth inhibition is 28%.

What about the growth inhibition [2, 8] of the same molecule?
Its growth inhibition is 64%.

And the growth inhibition ([2]; at 50.0 µM)?
Its growth inhibition is 92.9% (active).

What about the growth inhibition [3, 7] of the same molecule?
The growth inhibition was 12%.

And the growth inhibition [3, 8]?
The growth inhibition was 47%.

What about the growth inhibition ([3]; at 50.0 µM) of the same molecule?
The growth inhibition was 52.4%.

What about the growth inhibition [4, 7] of the same molecule?
The growth inhibition was 23%.

And the growth inhibition [4, 8]?
Its growth inhibition is 62%.

What about the growth inhibition ([4]; at 50.0 µM) of the same molecule?
Its growth inhibition is 53.1%.

And the growth inhibition [5, 7]?
The growth inhibition was 22%.

And the growth inhibition [5, 8]?
Its growth inhibition is 74% (active).

And the growth inhibition ([5]; at 50.0 µM)?
Its growth inhibition is 56.4%.

What about the growth inhibition [6, 7] of the same molecule?
The growth inhibition was 29%.

And the growth inhibition [6, 8]?
The growth inhibition was 65%.

And the growth inhibition ([6]; at 50.0 µM)?
The growth inhibition was 85.2% (active).
